Among the data in PubChem BioAssay (NCATS) are Potency and max response values, retold here.

For assay [1], the target named is Calcium and integrin-binding protein 1 (Homo sapiens) (UniProt Q99828). The assay is described as follows: Primary qHTS for Identification of Calcium Integrin Binding Protein 1 (CIB1) Competitor (AID 1508620). Also: top concentration of the series differs between compounds; % is scaled to controls: 0 for no effect and ±100 for the full control effect. Summed up: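 Fluorescence polarization competition: GST-tagged CIB1 (1 uM final) preincubated with compound 15 min at room temperature, then FITC-labelled alphaIIb peptide (100 nM final) added. After 15 min at room temperature, polarization read at Ex 480/Em 540.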
(qHTS replaces the single test concentration by a dilution series.)

Assay [2] in a line: Primary qHTS for small molecule stabilizers of the endoplasmic reticulum resident proteome: Secreted ER Calcium Modulated Protein (SERCaMP) assay (AID 1508630). Also: potency is read from the fitted curve at half-maximal effect. Summed up:
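GLuc-SERCaMP-expressing SH-SY5Y cells, pretreated 16 h with compound, are challenged with thapsigargin to empty ER calcium stores; after 4 h, coelenterazine is added directly to the medium and luminescence is imaged.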

Assay [3] can be described thus: Counterscreen qHTS for small molecule stabilizers of the endoplasmic reticulum resident proteome: GLuc-NoTag assay (AID 1508627). Also: potency is read from the fitted curve at half-maximal effect. The essentials: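 SH-SY5Y cells stably expressing constitutively secreted GLuc without SERCaMP tag, exposed to compound for 19 hr, then to 100 nM thapsigargin for 4 hr at 37C. Medium luciferase was read by coelenterazine luminescence without lysis.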
(In general: A counterscreen serves to expose hits that act by an unwanted route or on another target.)

The nature of assay [4]: Confirmatory qHTS for small molecule stabilizers of the endoplasmic reticulum resident proteome: Secreted ER Calcium Modulated Protein (SERCaMP) assay (AID 1508628). Also: nearly all actives have a fitted effect of over 40% in size. Also: potency is read from the fitted curve at half-maximal effect. Summed up: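 We seeded SH-SY5Y-GLuc-SERCaMP cells, added compounds (three concentrations in the primary run, eleven up to 76.6 uM in confirmation), incubated 16 h, depleted ER calcium with thapsigargin, and read luciferase 4 h later.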

A short description of assay [5]: Cell Viability qHTS for small molecule stabilizers of the endoplasmic reticulum resident proteome (AID 1508629).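 Also: human SH-SY5Y neuroblastoma cells carrying the GLuc-SERCaMP reporter; compound exposure about 46 h in total before the viability read; % is scaled to controls: 0 for no effect and ±100 for the full control effect.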 The conditions noted are these: cell viability counter-screen, 100 nM thapsigargin for final 4 h.
Assay [6] deals with Cytochrome P450 2D6 (Homo sapiens) (UniProt P10635). The assay is described as follows: Cytochrome P450 family 2 subfamily D member 6 (CYP2D6) small molecule antagonists: luciferase biochemical (cell-free) qHTS assay (AID 1645840; active = well fitted curve in the direction sought with a large enough effect in the repeat runs; an effect the other way counts as inactive or inconclusive; also: nearly all actives have a fitted effect of over 55% in size; also: potency is read from the fitted curve at half-maximal effect). Summed up: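 P450-Glo luminescent screen: recombinant CYP2D6 enzyme–proluciferin substrate mix preincubated with compound 10 min at room temperature, then NADPH regeneration added for 1 h at room temperature. Detection reagent added for 20 min; luciferin light read as relative luminescence units.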

For assay [7], the target named is Cytochrome P450 2C9 (Homo sapiens) (UniProt P11712). The assay is described as follows: Cytochrome P450 family 2 subfamily C member 9 (CYP2C9) small molecule antagonists: luciferase biochemical (cell-free) qHTS assay (AID 1645842; active = well fitted curve in the direction sought with a large enough effect in the repeat runs; an effect the other way counts as inactive or inconclusive; also: nearly all actives have a fitted effect of over 55% in size; also: potency is read from the fitted curve at half-maximal effect). The essentials:
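Luminescence, after 20 min with luciferin detection reagent, reflected CYP2C9 turnover during a 1 h NADPH-driven reaction at 37C. Enzyme-substrate mix contained 0.4% bovine serum albumin and was preincubated with compound 10 min at room temperature.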

The nature of assay [8]: Primary qHTS for inhibitors of nuclear receptor binding SET domain protein 2 (NSD2) in an isogenic RCH-ACV NSD2 p.E1099K mutant (9B) (AID 1645876). Also: nearly all actives have a fitted effect of over 70% in size. Also: potency is read from the fitted curve at half-maximal effect.

Inconclusive results are not listed. A number with no mark means an inactive call. Active and inactive are the calls of the source. Unless noted, calls follow the shape of the dose curve; as a rule, active = well fitted curve in the direction sought with a large enough effect; inconclusive = small, poorly fitted or top-dose-only effect, or another doubt; inactive = no such curve, though single readings can be large; an effect the other way counts as inactive or inconclusive.

Chain of Cytochrome P450 2D6 (Homo sapiens) (P10635 whole entry, looked up): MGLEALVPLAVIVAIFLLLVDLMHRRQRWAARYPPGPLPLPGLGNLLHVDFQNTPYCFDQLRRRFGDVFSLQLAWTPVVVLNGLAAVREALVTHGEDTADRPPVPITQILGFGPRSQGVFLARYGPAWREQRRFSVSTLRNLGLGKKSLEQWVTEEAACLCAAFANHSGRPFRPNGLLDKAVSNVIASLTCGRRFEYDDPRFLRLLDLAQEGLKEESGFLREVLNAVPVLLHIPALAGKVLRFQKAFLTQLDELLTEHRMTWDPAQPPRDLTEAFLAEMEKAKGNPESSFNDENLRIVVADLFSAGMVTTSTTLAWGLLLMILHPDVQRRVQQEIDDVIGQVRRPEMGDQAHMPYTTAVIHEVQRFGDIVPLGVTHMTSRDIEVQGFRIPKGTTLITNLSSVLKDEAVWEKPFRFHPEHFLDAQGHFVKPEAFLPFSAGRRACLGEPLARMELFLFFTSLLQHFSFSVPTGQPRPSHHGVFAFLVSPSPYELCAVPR
Chain of Calcium and integrin-binding protein 1 (Homo sapiens) (Q99828 whole entry, looked up): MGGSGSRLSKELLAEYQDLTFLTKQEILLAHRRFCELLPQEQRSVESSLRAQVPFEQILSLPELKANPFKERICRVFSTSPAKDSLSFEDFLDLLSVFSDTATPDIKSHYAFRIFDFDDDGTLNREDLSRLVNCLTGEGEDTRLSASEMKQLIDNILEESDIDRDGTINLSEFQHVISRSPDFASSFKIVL
Chain of Cytochrome P450 2C9 (Homo sapiens) (P11712 whole entry, looked up): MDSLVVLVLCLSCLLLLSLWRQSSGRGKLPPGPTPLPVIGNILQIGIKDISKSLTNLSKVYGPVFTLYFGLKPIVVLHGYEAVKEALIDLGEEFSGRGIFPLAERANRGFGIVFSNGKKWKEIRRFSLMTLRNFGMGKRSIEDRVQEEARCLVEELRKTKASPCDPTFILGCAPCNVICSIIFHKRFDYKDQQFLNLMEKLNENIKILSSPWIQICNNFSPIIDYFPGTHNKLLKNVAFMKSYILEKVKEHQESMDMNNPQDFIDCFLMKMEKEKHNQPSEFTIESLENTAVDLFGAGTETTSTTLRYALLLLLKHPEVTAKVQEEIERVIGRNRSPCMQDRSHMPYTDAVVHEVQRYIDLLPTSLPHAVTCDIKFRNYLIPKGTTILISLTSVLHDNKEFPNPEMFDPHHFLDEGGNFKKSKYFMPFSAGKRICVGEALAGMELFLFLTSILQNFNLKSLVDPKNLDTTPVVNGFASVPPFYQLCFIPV

`Cc1[nH]c(C=C2C(=O)Nc3ccc(S(=O)(=O)N(C)c4cccc(Cl)c4)cc32)c(C)c1C(=O)N1CCN(C)CC1`: the Potency result in assay [1] and in assay [2] was “inactive” throughout.

In the case of `CNC(=O)c1cc(COc2nnc(Nc3ccc(Cl)cc3)c3ccoc23)ccn1`, the Potency entry in assay [1] is “inactive”.

Turning to `Cc1cc(CS(=O)(=O)c2ccccc2)cc(OCc2ccc(CN3CCC[C@H]3CO)cc2)c1`, the Potency result in assay [1] and in assay [2] was “inactive” in each case.

Regarding `CCCCCOC(=O)Nc1nc(=O)n([C@@H]2O[C@H](C)[C@@H](O)C2O)cc1F` (some centres not stated), the Potency entry in assay [1] and in assay [2] was “inactive” throughout.

On to `CN1CCN(c2ncc(-c3cc(Cl)cc(Cl)c3Cl)c(N)n2)CC1`, for which the Potency result in assay [1] is “inactive”.

Consider `O=S(=O)(NCCNCC=Cc1ccc(Br)cc1)c1cccc2cnccc12`, for which the Potency entry in assay [1] and in assay [2] was “inactive” each time.

Regarding `NS(=O)(=O)c1cc(Cl)c(Cl)c(S(N)(=O)=O)c1`, the Potency entry in assay [1], in assay [3], in assay [4], in assay [6], in assay [7] and in assay [8] was “inactive” each time. The max response in assay [5] is 21%.

With `CC(C)C[C@H](NC(=O)c1cc2ccccc2s1)C(=O)N1CCN(C(=O)[C@H](CO)NS(=O)(=O)c2ccc(Cl)cc2Cl)CC1`, the Potency result in assay [1] is “inactive”. In addition, the Potency in assay [3] is 44.7 µM (active); in assay [4] it was 15.8 µM (active); in assay [2], 23.7 µM (active); in assay [8], 23.5 µM (active).

As to `CC(=O)OCC(=O)[C@@]12OC(C)(C)O[C@H]1C[C@H]1[C@@H]3C[C@H](F)C4=CC(=O)C=C[C@]4(C)[C@@]3(F)[C@@H](O)C[C@@]12C`, the Potency entry in assay [1] and in assay [2] was “inactive” in each case.

With `CC(C)=CCCC(C)=CCCC(C)=CCCC(C)=CCCC(C)=CCCC(C)=CCCC(C)=CCCC(C)=CCCC(C)=CCO`, the Potency result in assay [1], in assay [3] and in assay [4] was “inactive” throughout. The max response in assay [5] is 2.98%.

With `COc1ccc2c(c1)CC[C@H]1[C@@H]2CC[C@]2(C)[C@@H](NCCCCCCN3C(=O)C=CC3=O)CC[C@H]12`, the Potency entry in assay [1] and in assay [2] was “inactive” throughout.

In the case of `C[C@]12CC[C@@H]3c4ccc(O)cc4CC[C@H]3[C@H]1[C@@H](O)[C@@H](O)[C@H]2O`, the Potency result in assay [1] and in assay [2] was “inactive” throughout.

Regarding `C[C@]12C=CC(=O)C=C1CC[C@@H]1[C@@H]2[C@@H](O)C[C@@]2(C)[C@@H]1CC[C@]2(O)C(=O)CO`, the Potency result in assay [1] and in assay [2] was “inactive” throughout.

`O=C(Nc1ccccc1)Nc1ccc(-c2ccc(C(=O)[C@H]3CCC[C@H]3C(=O)O)cc2)cc1`: the Potency result in assay [1] and in assay [2] was “inactive” throughout.

For the compound `CC(C)c1c(C(=O)Nc2ccccc2)c(-c2ccccc2)c(-c2ccc(F)cc2)n1CC[C@H](O)C[C@@H](O)CC(=O)O`, the Potency entry in assay [1] is “inactive”.

Consider `COc1cc(CNC(=O)CCCCC=CC(C)C)ccc1O`, for which, in assay [1], the Potency entry is “inactive”.

Consider `C=CC[N+]1([C@H]2C[C@H]3[C@@H]4CC[C@H]5C[C@H](O)[C@@H](N6CCOCC6)C[C@]5(C)[C@@H]4CC[C@]3(C)[C@H]2OC(C)=O)CCCC1`, for which the Potency result in assay [1] and in assay [2] was “inactive” throughout.

Turning to `CC[C@]1(O)C[C@H]2CN(CCC3=c4ccccc4=N[C]3[C@@](C(=O)OC)(c3cc4c(cc3OC)N(C)[C@H]3[C@@](O)(C(N)=O)[C@H](O)[C@]5(CC)C=CCN6CC[C@]43[C@@H]65)C2)C1`, the Potency entry in assay [1] and in assay [2] was “inactive” each time.

For `COc1cc2nc(-c3cc(F)ccc3O)nc(N[C@@H]3CNC[C@@H]3C(C)(C)O)c2cc1OC`, the Potency result in assay [1] and in assay [2] was “inactive” each time.

In the case of `C#C[C@]1(O)CC[C@H]2[C@H]3CCc4cc(OC)ccc4[C@H]3CC[C@@]21C`, the Potency entry in assay [1] and in assay [2] was “inactive” in each case.

For `CC(C)CN(C[C@H](O)[C@H](Cc1ccccc1)NC(=O)O[C@H]1CCOC1)S(=O)(=O)c1ccc(N)cc1`, the Potency result in assay [1] and in assay [2] was “inactive” throughout.

Take `C[C@@H](NC(=O)c1ncnc(N)c1Cl)c1ncc(C(=O)Nc2cc(C(F)(F)F)c(Cl)cn2)s1`: the Potency result in assay [1], in assay [2] and in assay [6] was “inactive” in each case.

Regarding `Cc1csc(-c2nnc(Nc3ccc(Oc4ncccc4-c4ccnc(N)n4)cc3)c3ccccc23)c1`, the Potency result in assay [1], in assay [2] and in assay [6] was “inactive” each time. Besides, in assay [7], the Potency was 12 µM (active).

Consider `CC(C)(C)c1[nH]cnc1C=c1[nH]c(=O)c(=Cc2ccccc2)[nH]c1=O`, for which the Potency result in assay [1] and in assay [2] was “inactive” in each case.

As to `C[C@@H](O[C@H]1OCCN(Cc2n[nH]c(=O)[nH]2)[C@@H]1c1ccc(F)cc1)c1cc(C(F)(F)F)cc(C(F)(F)F)c1`, the Potency result in assay [1] and in assay [2] was “inactive” each time.

Consider `COc1cc2c(cc1OC)[C@@H]1Cc3ccc(OC)c(OC)c3CN1CC2`, for which the Potency entry in assay [1] and in assay [2] was “inactive” in each case.

In the case of `C[C@H]1[C@H](O)O[C@@H]2O[C@@]3(C)CC[C@@H]4[C@H](C)CC[C@@H]1[C@@]24OO3`, the Potency entry in assay [1] and in assay [2] was “inactive” throughout.

As for `NC(=O)c1nnn(Cc2cc(Cl)c(C(=O)c3ccc(Cl)cc3)c(Cl)c2)c1N`, the Potency entry in assay [1] and in assay [2] was “inactive” each time. Besides, in assay [6], the Potency was 26.8 µM (active).

For `O=c1[nH]c(=O)n([C@H]2C[C@@H](O)[C@@H](CO)O2)cc1I`, the Potency entry in assay [1] and in assay [2] was “inactive” in each case.

For `COc1c(C)c2c(c(O)c1CC=C(C)CCC(=O)O)C(=O)OC2`, the Potency entry in assay [1] and in assay [2] was “inactive” throughout.

`COc1cc2ncnc(Nc3cc(Br)c(O)c(Br)c3)c2cc1OC`: the Potency result in assay [1], in assay [2] and in assay [6] was “inactive” throughout.

For the compound `CCC[C@@H](NC(=O)[C@@H]1[C@H]2CCC[C@@H]2CN1C(=O)[C@@H](NC(=O)[C@@H](NC(=O)c1cnccn1)C1CCCCC1)C(C)(C)C)C(=O)C(=O)NC1CC1`, the Potency entry in assay [1] and in assay [2] was “inactive” each time.

With `Oc1ccc(C=Cc2cc(O)cc(O)c2)cc1`, the Potency result in assay [1] and in assay [2] was “inactive” throughout.
